# LMP1 NFkB inh = Epstein-Barr LMP1 NF-kappaB reporter inhibition; LMP1-induced NF-kappaB luciferase reporter cells, luminescence; inhibition, % at 12.5 µM; hit rate 0.69% among 350,000; AID 504558; in the data active = inhibition above about 41%;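 also: 0% = neutral control wells and 100% = reference inhibitor control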
# PAX8 reporter = PAX8 transcriptional activity inhibition; RMG-I TPO-luciferase reporter, SteadyGlo, 24 h; inhibition, % at 12.6 µM; hit rate 1.2% among 360,000;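 active = mean replicate inhibition at least 60% with every replicate also reaching 60%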;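 also: luciferase light reporting Pax8 driven TPO promoter activity; plate controls were median of neutral control wells for no effect and mitoxantrone controls for full effect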
# LGR2 inh = Drosophila LGR2 receptor signaling inhibition | AID 720647 | inhibition, % at 9.99 µM | hit rate 0.35% among 380,000 | HEK293 LGR2, CRE-luciferase, bursicon-stimulated, 4 h;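 active = drop in luminescence signal, shown as inhibition above about 50% in the replicate tests, limit read from the data, passing the limit was not always enough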;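 also: agonist challenge used bursicon conditioned medium at about half maximal strength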
# EWS-Fli inh = blocks EWS/Fli oncoprotein-driven transcription; AID 651661; inhibition, % at 12.6 µM; hit rate 0.67% among 350,000; A673 NR0B1-luciferase reporter, viability-normalised;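 active = mean inhibition of at least 50% after viability correction, with every replicate also passing that limit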;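 also: firefly luciferase signal divided by Alamar Blue viability fluorescence both relative to DMSO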
# TROY NFkB inh = inhibitors of TROY-dependent NF-kB signaling | Q293 LMP1-TROYcd NF-kB luciferase reporter, 4 h | inhibition, % at 10 µM | hit rate 0.98% among 360,000;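 active = compounds whose plate-normalised and pattern-corrected inhibition of the luciferase reporter signal at the single screening dose is 50% or more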
# TWEAK Fn14 block = TWEAK-Fn14 signaling inhibition; TWEAK-stimulated Fn14 reporter cells, luciferase luminescence, 8 h; inhibition, % at 10 µM; hit rate 2% among 360,000; in the data active = inhibition above about 50%
# * marks the source's active call; other numbers are inactive results; ? = inconclusive; . = not tested or not shown. An excerpt weighted towards active compounds, which were near 3.2% of everything screened.
SMILES,LMP1 NFkB inh,PAX8 reporter,LGR2 inh,EWS-Fli inh,TROY NFkB inh,TWEAK Fn14 block
Cn1nc(-c2ccc(N3CCOCC3)c(NS(=O)(=O)c3ccccc3)c2)c2ccccc2c1=O,61*,.,37,9,-27,38
COc1cc(/C=N/Nc2ccc(S(N)(=O)=O)cc2[N+](=O)[O-])cc(OC)c1O,-6,26,-1,15,59*,-50
CCOC(=O)N1CCN(C(=O)CCCn2c(=S)[nH]c3ccccc3c2=O)CC1,9,8,.,.,4,6
Cc1cccc(-n2ncc3c(N4CCCc5ccccc54)ncnc32)c1,-26,.,.,.,-1,-10
Oc1ccc(C[C@H]2CNC(=S)N2CC2CCCN2C[C@H](Cc2ccccc2)N2C[C@H](Cc3ccc(O)cc3)N(CC3CCCCC3)C2=S)cc1 (stereo partly drawn),.,77*,-26,21,7,29
Cc1ccc(S(=O)(=O)Nc2cccc3cccnc23)c([N+](=O)[O-])c1,13,71*,0,7,79*,99*
C[C@H]1CN([C@@H](C)CO)C(=O)Cc2cc(NC(=O)Nc3ccc(F)cc3)ccc2O[C@H]1CN(C)CC1CCCCC1,.,19,?,33,.,.
C[C@H]1CN([C@@H](C)CO)C(=O)c2cccc(NS(=O)(=O)c3ccccc3)c2O[C@H]1CN(C)Cc1ccc(Cl)c(Cl)c1,.,-28,-1,-5,.,.
COC(=O)[C@@]1(Cc2ccccc2CN=[N+]=[N-])COC(c2ccc(OCCCO)cc2)=N1,.,9,.,8,.,.
CCOC(=O)Nc1cc(C(=O)OCC)c(C)nc1C,-4,.,.,.,.,76*
COc1ccc(NC(=O)N(C)C[C@H]2OCCCC[C@@H](C)Oc3ccc(NC(=O)Nc4c(C)noc4C)cc3C(=O)N([C@@H](C)CO)C[C@H]2C)cc1,.,-16,16,-5,.,.
COc1cccc(S(=O)(=O)Nc2ccc3c(c2)C(=O)N(C)[C@H]2CC[C@@H](CC(=O)NCC4CCCCC4)O[C@@H]2CO3)c1,.,-7,15,9,.,.
COC(=O)c1ccc(C(NC(=O)c2cccnc2)NC(=O)c2cccnc2)cc1,3,12,8,-2,32,59*
CCN1C(=O)C(C(=O)Nc2ccc(OC)cc2)C2CC1(C)Oc1ccccc12 (stereo not drawn),-9,.,.,.,.,78*
Cc1noc(C)c1S(=O)(=O)Nc1ccc2c(c1)C(=O)N([C@H](C)CO)C[C@@H](C)[C@@H](CN(C)S(=O)(=O)c1ccccc1)OCCCC[C@H](C)O2,.,-3,-8,20,.,.
COc1ccc(C(=O)Cn2c(C)nc([N+](=O)[O-])c2Br)cc1,-10,3,20,16,16,50*
O=C(/C=C/c1ccco1)Oc1cc(Br)cc(/C=N/NC(=O)c2ccccc2O)c1,61*,10,-8,-3,-10,2
Cc1n[nH]c(C)c1CCC(=O)N/N=C/c1c(C)[nH]c2ccccc12,-8,85*,7,27,1,13
OCCCNc1ncnc2scc(-c3ccc(Cl)cc3)c12,25,-3,19,-15,32,73*
COc1ccc(NC(=O)COC(=O)Cc2c(F)cccc2Cl)cc1OC,11,-1,-28,6,-1,-8
CN(c1cccc(NC(=O)CN(c2ccc(C34CC5CC(CC(C5)C3)C4)cc2)S(C)(=O)=O)c1)S(C)(=O)=O,-4,.,.,.,23,61*
N#C/C(C(=O)N1CCCCC1)=C1\Nc2ccccc2S1,-21,.,.,.,-56,-12
O=C(Nc1ncc([N+](=O)[O-])s1)c1ccc2c(c1)OCO2,55*,75*,91*,49,84*,103*
COc1cccc(S(=O)(=O)Nc2ccc3c(c2)[C@@H]2C[C@@H](CC(=O)NCc4ccccc4F)O[C@@H](CO)[C@@H]2O3)c1,.,68*,.,-13,.,.
O=[N+]([O-])c1ccc(O)c(/C=N/Nc2nc3ccccc3[nH]2)c1,28,27,-33,-12,-40,20
SMILES,LMP1 NFkB inh,PAX8 reporter,LGR2 inh,EWS-Fli inh,TROY NFkB inh,TWEAK Fn14 block
COC(=O)c1sccc1N/N=C/c1cccc(OC)c1O,11,7,77*,32,43,63*
C[C@@H]1CCCCO[C@@H](CN(C)C(=O)NC2CCCCC2)[C@H](C)CN([C@H](C)CO)C(=O)c2cc(NC(=O)Nc3ccc(F)cc3)ccc2O1,.,74*,5,10,.,.
CCCOC(=O)c1cccc(Nc2nc(-c3cccnc3)nc3ccccc23)c1,-17,25,5,28,24,57*
O=C(COC(=O)COc1ccc(Br)cc1)NC1CCCCCC1,-9,-7,11,-3,79*,1
C[C@@H]1CN([C@H](C)CO)C(=O)c2cc(NS(=O)(=O)c3ccc(Cl)cc3)ccc2O[C@@H](C)CCCCO[C@@H]1CN(C)C(=O)C1CCCCC1,.,64*,8,5,.,.
C[C@H](CO)N1C[C@H](C)[C@H](CN(C)Cc2ccncc2)Oc2ccc(NC(=O)Cn3cnnn3)cc2CC1=O,.,10,7,4,.,.
COc1ccc(-c2cn3c4c(sc3n2)CCCC4)cc1,2,-19,.,.,23,73*
CCCc1ccc(C(C)NC(=O)c2cnccn2)cc1 (stereo not drawn),13,.,.,.,.,85*
Cc1noc(C)c1NC(=O)N[C@H]1CC[C@H](CC(=O)Nc2ccc(-c3ccccc3)cc2)O[C@H]1CO,.,-13,-1,-19,.,.
C[C@@H]1CN([C@@H](C)CO)C(=O)Cc2cc(NC(=O)Cn3cnnn3)ccc2O[C@@H]1CN(C)C(=O)Nc1ccc(C(F)(F)F)cc1,.,.,-11,1,.,.
COCC#Cc1ccc2c(c1)O[C@@H](CN(C)Cc1ccncc1)[C@H](C)CN([C@H](C)CO)S2(=O)=O,.,.,-16,-11,.,.
S=C(N/N=C1\CCc2ccccc21)NC1CCCCC1,-5,-17,10,-4,71*,74*
COC(=O)CN1C(=S)N(C)C(=O)C1CC(=O)Nc1ccccc1 (stereo not drawn),-4,115*,-5,-5,-10,-6
COc1cc(Cl)nn(-c2ccccc2)c1=O,-12,-1,-9,.,-2,8
O=C(/C=C/c1ccccc1Br)c1ccc2c(c1)OCO2,1,-75,-18,-51,-4,27
Cc1ccc2c(c1)c(/C=C/c1cc[n+](C)cc1)c(C)n2C,13,?,7,57*,37,16
CN1C(=O)c2cc(NS(C)(=O)=O)ccc2OC[C@@H]2O[C@@H](CC(=O)O)CC[C@H]21,.,32,2,1,.,.
CCCC#Cc1ccc2c(c1)O[C@H](CN(C)C(=O)C1CCC1)[C@H](C)CN([C@H](C)CO)S2(=O)=O,.,.,-18,10,.,.
CCN(CC)CCN(C)Cc1nc(C(c2ccccc2)c2ccccc2)no1,-8,15,.,26,-1,8
CCN1CCN(Cc2ccc(NC(=O)c3cccc(-c4ccc5nc(NC(=O)C6CC6)sc5n4)c3)cc2C(F)(F)F)CC1,.,80*,76*,37,.,.
COc1ccc(CC(=O)NCc2ccccc2)cc1OC,-13,-7,2,4,-15,3
